These results are taken from PubChem BioAssay (NCI).

The panel holds about 83,000 compounds, 20% with a hit somewhere; the sample as a whole holds those more often.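 For each line, cells grew in 96-well plates with the test compound present at a single concentration for 48 hours.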 Unmarked numbers belong to inactive results. Calls of active or inactive are those of the source. How the source made its calls: active means growth percent below 10; inactive means the rest.

The test relates to MDA-MB-468 breast. In words: NCI-60 one-dose screen, 48 h (100 = growth as untreated, 0 = no growth, -100 = all killed). Conditions: 10 µM unless noted.
On to `O=[N+]([O-])c1cccc(/C=C/c2ccc3ccccc3n2)c1`, for which the growth is 71.2%.

Regarding `O=C1/C(=C\c2ccccc2)CN(C(=O)c2ccccc2)C/C1=C\c1ccccc1`, the growth is -48.6% (active).

`Clc1ccccc1-c1cnn2cc(-c3ccccc3)cnc12`: the growth is 90.8%.

Consider `CC1(O)CCCCCC1`, for which the growth was 100%.

Regarding `Cc1cc2nc3c4cc(C=O)ccc4n(CCN(C)C)c3nc2cc1C`, the growth is -5.88% (active).

As to `COC(=O)c1nc(-c2ccccc2)oc1S(=O)(=O)N1CCC(C(N)=O)CC1`, the growth is -14.6% (active).

For `O=C(c1cccs1)c1ccccc1Cc1ccccc1`, the growth was 100%.

Take `CCCCCCCCCCCCCCCCCCNC(=O)[C@H]1CSC(c2cccs2)N1` (stereo partly specified): the growth was 60.8%.

On to `CC(=O)N(C(C)=O)c1ccc(C)cc1`, for which the growth was 98.9%.

With `Cc1cc(N(CCCNc2ccnc3cc(Cl)ccc23)Cc2ccccn2)nc(N2CCCC2)n1`, the growth was 88.3%.

With `O=C(NC1CCCCC1)OCc1c(COC(=O)NC2CCCCC2)c(-c2ccc(Cl)c(Cl)c2)n2c1CCC2`, the growth was -61.7% (active).

Consider `CCOC(=O)CC1CSC(N/N=C/c2ccc(F)c(Br)c2)=N1` (stereo unspecified), for which the growth was 116%.

Regarding `Nc1ccc(N)c([N+](=O)[O-])c1`, the growth is 88%.

`COC(=O)c1cc(N=C2NC(=O)/C(=C/C=C/c3ccccc3)S2)ccc1O`: the growth is 17.5%.

As for `OC1CC2c3ccccc3C1c1ccccc12` (stereo unspecified), the growth is 111%.

Consider `O=C1CCCN1c1cccc2cccnc12`, for which the growth is 98.8%.

As for `O=C(N/N=C/c1c(Cl)cccc1Cl)c1cccc(Nc2ccnc(C(F)(F)F)c2)c1`, the growth is 67.6%.

Turning to `Cc1cc2ccccc2nc1-c1ccccc1F`, the growth is 105%.

Consider `N/C(=N\C(N)=N\c1nc2ccccc2s1)c1ccc(Cl)cc1`, for which the growth is 94.6%.

Take `NC(=S)NN=C1CCCCC1`: the growth is 26.4%.

As for `CN1CCN(Cc2ccc(NC(=O)c3cncc(C#Cc4cnc5ccc(N)nn45)c3)cc2C(F)(F)F)CC1`, the growth was 25.5%.

With `CC(=O)OC[C@]12CC[C@@H](/C(C)=N/O)[C@@H]1[C@H]1CC[C@@H]3[C@@]4(C)CCCNC(C)(C)[C@@H]4CC[C@@]3(C)[C@]1(C)CC2`, the growth was 54.1%.

For the compound `Nc1nc2c(c3ncccc13)C(c1cccc(Br)c1)Cc1ncccc1-2` (stereo unspecified), the growth is 13.7%.

As for `O=C1/C(=C/c2ccc(F)cc2)COc2ccc(O)cc21`, the growth is 86.4%.

For the compound `CC(C)CCc1nc2ccc(NCc3ccc(OCCN4CCC(C)CC4)cc3)cc2[nH]1`, the growth was 65.6%.

As to `C=C1C(=O)O[C@H]2[C@H]1CC/C(COC(=O)c1ccc3ccccc3c1)=C\CC[C@@]1(C)O[C@@H]21`, the growth is -57.9% (active).
